An excerpt weighted towards active compounds, which were near 9.6% of everything screened.
Cav3 T inh: blocks human Cav3.2 T-type calcium channel | Cav3.2-expressing cells, Fluo-4 calcium fluorescence FDSS; stronger effect = lower value | AID 449739 | O95180 | B-score at 10 µM | hit rate 4% among 100,000;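 active = single-dose well whose peak fluorescence ratio is a statistical outlier from its plate by either plate-standardised score or position-corrected B-score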
PostGolgi yeast: growth inhibition of a yeast mutant, post-Golgi transport screen. post-Golgi transport phenotypic cell assay. inhibition, % at 10 µM. hit rate 0.9% among 98,000. AID 739;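 also: yeast cells grown in 1536-well plates; yeast grown about 18 h at 30C before absorbance read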
PLAP activator: human PLAP activation; P05187; purified PLAP enzyme, luminescent substrate read-out; stronger effect = higher value; activation fold at 20 µM; hit rate 1.2% among 96,000; in the data active = activation fold above about 2
hDAT+cocaine: modulates human dopamine transporter uptake under cocaine; hit rate 1.3% among 110,000; AID 449768; Q01959; LLC-PK1 hDAT cells, [14C]-dopamine uptake with cocaine IC80; actives deviate in either direction; B-score at 10 µM;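 active = Z score or B-score, a plate-position-corrected score, falls beyond the plate's 99.7% confidence bounds, in either direction; inactive = both scores lie inside the 99.7% bounds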;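 also: scored against the spread of the other compound wells on the same plate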
Target sequence (Q01959 whole entry, looked up): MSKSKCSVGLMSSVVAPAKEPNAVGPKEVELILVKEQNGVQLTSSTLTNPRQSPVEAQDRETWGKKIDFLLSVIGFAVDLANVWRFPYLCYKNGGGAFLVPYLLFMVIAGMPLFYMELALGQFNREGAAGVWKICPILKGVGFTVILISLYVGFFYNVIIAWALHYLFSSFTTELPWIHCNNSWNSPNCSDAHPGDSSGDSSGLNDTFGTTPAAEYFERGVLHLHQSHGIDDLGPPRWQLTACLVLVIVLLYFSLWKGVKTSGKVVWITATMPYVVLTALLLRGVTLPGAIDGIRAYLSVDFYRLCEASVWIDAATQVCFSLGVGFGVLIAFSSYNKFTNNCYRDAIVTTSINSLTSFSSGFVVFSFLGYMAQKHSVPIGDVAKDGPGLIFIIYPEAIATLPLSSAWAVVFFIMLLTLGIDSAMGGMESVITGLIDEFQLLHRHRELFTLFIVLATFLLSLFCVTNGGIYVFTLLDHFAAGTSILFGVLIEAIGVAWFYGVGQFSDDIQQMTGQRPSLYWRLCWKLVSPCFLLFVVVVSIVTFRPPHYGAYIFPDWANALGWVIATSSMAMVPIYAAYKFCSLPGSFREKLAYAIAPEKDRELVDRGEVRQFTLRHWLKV
PostGolgi ctrl: yeast control strain growth, post-Golgi counter-screen; hit rate 5% among 98,000; efflux-deficient yeast background strain, growth absorbance A615, 16 h; inhibition, % at 10 µM; AID 738
* = called active by the depositor. Rule as the data show it, unless noted: active = inhibition above about 30%; inactive = the rest.

`CN1C[C@@H]2C(c3ccc(Cl)nc3)C3(c4ccccc4)CC2(C3)[C@H]1c1ccccc1` (stereo not given in full) gave Cav3 T inh -0.89 and hDAT+cocaine 1.4.
For Cc1ccc(CN=Cc2[nH]c3ccc(Br)c(Cl)c3c2O)cc1 the results were Cav3 T inh -3.1*, PostGolgi yeast 4, PLAP activator 1.1, hDAT+cocaine -0.55 and PostGolgi ctrl 26.
CC(C)n1nc(C(=O)Nc2nnc(SCc3c(Cl)cccc3Cl)s2)c2ccccc2c1=O was read as Cav3 T inh -1.9, PostGolgi yeast -4, PLAP activator 1.7, hDAT+cocaine -0.72 and PostGolgi ctrl 6.
For N#CCC1c2ccccc2CCN1C(=O)Nc1ccc(Cl)cc1 (stereo not given) the results were Cav3 T inh -2.7, PostGolgi yeast -8, PLAP activator 0.8, hDAT+cocaine -3.2* and PostGolgi ctrl 25.
`O=C(Nc1ccc(Cl)cn1)C1CCCN1S(=O)(=O)c1cccc2ccccc12` (stereo not given) gave Cav3 T inh -3.1, PostGolgi yeast -3, PLAP activator 0.9, hDAT+cocaine -0.032 and PostGolgi ctrl 50*.
Screening O=C(COC(=O)c1cc(-c2cccs2)nc2ccccc12)NCc1ccco1 returned Cav3 T inh -0.064, PostGolgi yeast -6, PLAP activator 1.4, hDAT+cocaine 1.4 and PostGolgi ctrl 16.
For CCN1CC2=C(OC(N)=C(C#N)C2c2cccs2)/C(=C\c2cccs2)C1 (stereo not given) the results were Cav3 T inh -3.5*, PostGolgi yeast 1, PLAP activator 1.2, hDAT+cocaine 1.4 and PostGolgi ctrl 8.
For Cn1c(=O)c2c(nc3sccn32)n(C)c1=O the results were Cav3 T inh 0.27 and hDAT+cocaine 0.43.
`N#CCC1c2ccccc2CCN1C(=O)Nc1ccc(C(F)(F)F)cc1` (stereo not given) gave Cav3 T inh -2.9, PostGolgi yeast -5, PLAP activator 0.8, hDAT+cocaine -1.3 and PostGolgi ctrl 11.
`COc1ccc(OC)c(NC(=O)C2C3CCC(O3)C2C(=O)O)c1` (stereo not given) gave PostGolgi yeast 7, PLAP activator 1 and PostGolgi ctrl 13.
Screening CC(=O)O/N=C/c1c(N2CCOCC2)n(C)c2ccccc12 returned Cav3 T inh -0.28, PostGolgi yeast 26, PLAP activator 1.1, hDAT+cocaine -2.3 and PostGolgi ctrl 10.
Screening O=C(O)c1ccc(N2CCCCC2)cc1 returned Cav3 T inh -0.12, PostGolgi yeast 31*, PLAP activator 1.1, hDAT+cocaine 0.23 and PostGolgi ctrl -7.
Screening COc1ccc(OC)c2c(C)cc(N3CCN(C(=O)c4ccc(F)cc4)CC3)nc12 returned Cav3 T inh 0.91, PostGolgi yeast 15, PLAP activator 1.6, hDAT+cocaine 0.53 and PostGolgi ctrl 23.
Screening Cc1cccc(OCc2nc(C#N)c(NCc3ccc4c(c3)OCO4)o2)c1 returned Cav3 T inh -6.8*, PostGolgi yeast -5, PLAP activator 1.1, hDAT+cocaine 0.002 and PostGolgi ctrl 23.
Screening CCCC(=O)c1cc(F)c(N2CCOCC2)cc1C returned Cav3 T inh -0.17, PostGolgi yeast 1, PLAP activator 1.1, hDAT+cocaine 0.48 and PostGolgi ctrl 13.
For CCc1ccc2c(CN3CCN(S(=O)(=O)c4ccc5c(c4)OCCO5)CC3)cc(=O)oc2c1 the results were Cav3 T inh -1.8, PostGolgi yeast 5, PLAP activator 1.6, hDAT+cocaine 0.031 and PostGolgi ctrl 33*.
For Cc1cccc(-n2c(Cc3cc(=O)[nH]c(=O)[nH]3)nnc2SCC(=O)N2CCCCC2)c1 the results were PostGolgi yeast 0, PLAP activator 1.4 and PostGolgi ctrl 2.
Screening CCN(CC)c1ccc2cc(C(N)=O)c(=O)oc2c1 returned Cav3 T inh -1.7 and hDAT+cocaine -0.78.
Screening COc1ccc(NC(=O)c2cc(C)on2)cc1OC returned Cav3 T inh 0.49, PostGolgi yeast 12, PLAP activator 1, hDAT+cocaine -0.43 and PostGolgi ctrl 6.
CCOC(=O)C1=C(c2cccc(Oc3ccccc3)c2)NC(=S)NC1C (stereo not given) was read as Cav3 T inh -8.3*, PostGolgi yeast 8, PLAP activator 0.8, hDAT+cocaine 0.7 and PostGolgi ctrl 25.
For COc1ccc(CNc2oc(Cc3cccc4ccccc34)nc2C#N)cc1 the results were Cav3 T inh -7*, PostGolgi yeast -6, PLAP activator 1.2, hDAT+cocaine 3.5 and PostGolgi ctrl 35*.
Screening CCCCN(C)CCNC(=O)Cn1ncc2c(=O)oc3ccc(C)cc3c21 returned Cav3 T inh 0.038, PostGolgi yeast 3, PLAP activator 1, hDAT+cocaine -0.068 and PostGolgi ctrl 8.
`CCCSc1nc2c(cnn2-c2ccccc2)c(=O)[nH]1` gave Cav3 T inh 0.044, PostGolgi yeast 8, PLAP activator 1.2, hDAT+cocaine -0.014 and PostGolgi ctrl 33*.
`O=C(NC1CCN(C(=O)N2c3ccccc3Sc3ccccc32)CC1)c1ccco1` gave Cav3 T inh 0.71, PostGolgi yeast -5, PLAP activator 0.9, hDAT+cocaine 0.27 and PostGolgi ctrl 15.
Screening CCC(C)NC(=O)Cc1cn(C)c2ccccc12 (stereo not given) returned Cav3 T inh 1.1, PostGolgi yeast 7, PLAP activator 1.2, hDAT+cocaine -0.65 and PostGolgi ctrl -2.
Screening C=CCOCCN1C(=O)C2C(c3ccccc3)C=CC(c3ccccc3)C2C1=O (stereo not given) returned Cav3 T inh -3.3*, PostGolgi yeast 9, PLAP activator 1, hDAT+cocaine 0.37 and PostGolgi ctrl 2.
Cc1cc(C)c2nc(N3CCC(C(=O)N4CCN(C(=O)c5ccco5)CC4)CC3)sc2c1 was read as Cav3 T inh -0.45, PostGolgi yeast -2, PLAP activator 1.6, hDAT+cocaine 3.7* and PostGolgi ctrl 9.
O=C(Nc1cccc2c1CCCC2)C1CCCN(S(=O)(=O)c2cccc3nonc23)C1 (stereo not given) was read as Cav3 T inh 0.28, PostGolgi yeast -7, PLAP activator 0.8, hDAT+cocaine 0.32 and PostGolgi ctrl 5.
For N#Cc1ccc(-c2ccc(OCC(O)Cn3nnc4ccccc43)cc2)cc1 (stereo not given) the results were Cav3 T inh 1.1, PostGolgi yeast -2, hDAT+cocaine 0.39 and PostGolgi ctrl 35*.
Screening CCn1c(SCC(=O)Nc2ccc(C(=O)OC)cc2)nc2cccnc21 returned Cav3 T inh -0.27 and hDAT+cocaine -0.42.
Screening C(=N\N1CCN(C2c3ccccc3-c3ccccc32)CC1)/c1ccccn1 returned Cav3 T inh -1.9, PostGolgi yeast -9, PLAP activator 1.3, hDAT+cocaine -0.47 and PostGolgi ctrl 31*.
Screening COc1ccc(NCc2nnc(SCC(=O)Nc3cc(C(F)(F)F)ccc3Cl)o2)cc1 returned Cav3 T inh -2, PostGolgi yeast 7, PLAP activator 2.3*, hDAT+cocaine 0.92 and PostGolgi ctrl 2.

Compound activity deposited in PubChem by several laboratories.
